Experimental data reported in PubChem BioAssay AID1159580 (chemical genetic matrix, 2015).
The campaign covered roughly 5,500 compounds. About 2,000 (36%) were called active. Inconclusive results (about 18%) are left out. Cut-off read from the data, not from the text of the source: active = normalized growth mostly below about 0.91 (no sharp cut-off); inconclusive = no clear call, values can overlap the other calls; inactive = mostly above about 0.92. This is one part of the list.

Experiment: chemical genetic growth profiling, strain panel (AID 1159580);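 note: tested at 20 µM; growth read once vehicle control cultures reached saturation at 30 °C; 1 = growth at the plate median or of vehicle wells; lower values mean less growth of the strain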
Conditions: growth OD

Measured: normalized growth

CN[C@@H]1C(O)[C@@H](O[C@@H]2[C@@H](O)[C@H](O[C@H]3OC(CN)=CC[C@H]3N)[C@@H](N)C[C@H]2N)OC[C@]1(C)O (some centres undefined)
inactive: S. cerevisiae deletion strains, locus YJR075W, strain HOC1, active compounds read low 1.02 | S. cerevisiae deletion strains, locus YKL009W, strain mrt4, active compounds read low 1.01 | S. cerevisiae deletion strains, locus YKL068W, active compounds read low 0.996 | S. cerevisiae deletion strains, locus YKL085W, strain MDH1 (second series), active compounds read low 1 | S. cerevisiae deletion strains, locus YKL085W, strain MDH1, active compounds read low 1 | S. cerevisiae deletion strains, locus YKL160W, strain elf1, active compounds read low 1.02 | S. cerevisiae deletion strains, locus YKL190W, strain CNB1, active compounds read low 1.02 | S. cerevisiae deletion strains, locus YKR001C, strain vps1, active compounds read low 0.993 | S. cerevisiae deletion strains, locus YKR026C, strain gcn3, active compounds read low 1 | S. cerevisiae deletion strains, locus YKR091W, strain srl3, active compounds read low 1.01 | S. cerevisiae deletion strains, locus YLL001W, strain dnm1, active compounds read low 1.03 | S. cerevisiae deletion strains, locus YLL026W, active compounds read low 1.02 | S. cerevisiae deletion strains, locus YLL041C, strain sdh2, active compounds read low 1.02 | S. cerevisiae deletion strains, locus YLR027C, strain aat2, active compounds read low 1.02 | S. cerevisiae deletion strains, locus YLR039C, strain RIC1, active compounds read low 1.13 | S. cerevisiae deletion strains, locus YLR058C, strain SHM2, active compounds read low 1.02 | S. cerevisiae deletion strains, locus YLR102C, strain apc9, active compounds read low 0.993 | S. cerevisiae deletion strains, locus YLR113W, strain HOG1, active compounds read low 0.949 | S. cerevisiae deletion strains, locus YLR221C, strain rsa3, active compounds read low 0.984 | S. cerevisiae deletion strains, locus YLR258W, strain gsy2, active compounds read low 1.01 | S. cerevisiae deletion strains, locus YLR262C, strain YPT6 (second series), active compounds read low 1.03 | S. cerevisiae deletion strains, locus YLR262C, strain YPT6, active compounds read low 1.09 | S. cerevisiae deletion strains, locus YLR268W, strain sec22, active compounds read low 1.01 | S. cerevisiae deletion strains, locus YLR320W, strain mms22, active compounds read low 0.988 | S. cerevisiae deletion strains, locus YLR330W, strain CHS5, active compounds read low 1.01 | S. cerevisiae deletion strains, locus YLR342W, strain FKS1 (second series), active compounds read low 1.05 | S. cerevisiae deletion strains, locus YLR342W, strain FKS1, active compounds read low 1.02 | S. cerevisiae deletion strains, locus YLR357W, strain rsc2, active compounds read low 1.03 | S. cerevisiae deletion strains, locus YLR370C, strain arc18, active compounds read low 1.02 | S. cerevisiae deletion strains, locus YLR371W, strain rom2, active compounds read low 0.995 | S. cerevisiae deletion strains, locus YLR384C, strain iki3, active compounds read low 1.01 | S. cerevisiae deletion strains, locus YLR418C, strain cdc73, active compounds read low 1.02 | S. cerevisiae deletion strains, locus YML016C, strain PPZ1, active compounds read low 1.02 | S. cerevisiae deletion strains, locus YML120C, strain ndi1, active compounds read low 1.02 | S. cerevisiae deletion strains, locus YML124C, strain tub3, active compounds read low 0.991 | S. cerevisiae deletion strains, locus YMR058W, strain fet3, active compounds read low 1.03 | S. cerevisiae deletion strains, locus YMR078C, strain ctf18, active compounds read low 0.996 | S. cerevisiae deletion strains, locus YMR125W, strain sto1, active compounds read low 1 | S. cerevisiae deletion strains, locus YMR129W, active compounds read low 1.01 | S. cerevisiae deletion strains, locus YMR205C, strain PFK2, active compounds read low 1.02 | S. cerevisiae deletion strains, locus YMR223W, strain ubp8, active compounds read low 1 | S. cerevisiae deletion strains, locus YMR231W, strain pep5, active compounds read low 1 | S. cerevisiae deletion strains, locus YMR263W, strain SAP30, active compounds read low 1.05 | S. cerevisiae deletion strains, locus YMR307W, strain GAS1, active compounds read low 1.01 | S. cerevisiae deletion strains, locus YNL067W, strain RPL9B, active compounds read low 1.04 | S. cerevisiae deletion strains, locus YNL071W, strain lat1, active compounds read low 1.02 | S. cerevisiae deletion strains, locus YNL128W, strain TEP1, active compounds read low 1.04 | S. cerevisiae deletion strains, locus YNL153C, strain GIM3, active compounds read low 1.03 | S. cerevisiae deletion strains, locus YNL183C, strain NPR1, active compounds read low 0.93 | S. cerevisiae deletion strains, locus YNL209W, strain ssb2, active compounds read low 1.01 | S. cerevisiae deletion strains, locus YNL233W, strain BNI4, active compounds read low 1.02 | S. cerevisiae deletion strains, locus YNL248C, strain rpa49, active compounds read low 0.992 | S. cerevisiae deletion strains, locus YNL250W, strain rad50, active compounds read low 1 | S. cerevisiae deletion strains, locus YNL271C, strain bni1, active compounds read low 1 | S. cerevisiae deletion strains, locus YNL298W, strain CLA4, active compounds read low 1 | S. cerevisiae deletion strains, locus YNL307C, strain MCK1, active compounds read low 0.999 | S. cerevisiae deletion strains, locus YNL322C, strain KRE1 (second series), active compounds read low 0.996 | S. cerevisiae deletion strains, locus YNL322C, strain KRE1, active compounds read low 1.02 | S. cerevisiae deletion strains, locus YNR049C, strain mso1, active compounds read low 1.04 | S. cerevisiae deletion strains, locus YNR052C, strain pop2, active compounds read low 0.987 | S. cerevisiae deletion strains, locus YOL006C, strain TOP1, active compounds read low 1.19 | S. cerevisiae deletion strains, locus YOL012C, strain htz1 2.02 | S. cerevisiae deletion strains, locus YOL147C, strain pex11, active compounds read low 0.986 | S. cerevisiae deletion strains, locus YOR001W, strain rrp6, active compounds read low 1.03 | S. cerevisiae deletion strains, locus YOR061W, strain CKA2, active compounds read low 1.02 | S. cerevisiae deletion strains, locus YOR070C, strain gyp1, active compounds read low 1 | S. cerevisiae deletion strains, locus YOR080W, strain dia2, active compounds read low 1 | S. cerevisiae deletion strains, locus YOR083W, strain WHI5, active compounds read low 0.992 | S. cerevisiae deletion strains, locus YOR106W, strain vam3, active compounds read low 1.03 | S. cerevisiae deletion strains, locus YOR136W, strain idh2, active compounds read low 0.991 | S. cerevisiae deletion strains, locus YOR144C, strain elg1, active compounds read low 0.991 | S. cerevisiae deletion strains, locus YOR184W, strain ser1, active compounds read low 1.01 | S. cerevisiae deletion strains, locus YOR231W, strain MKK1, active compounds read low 0.952 | S. cerevisiae deletion strains, locus YOR265W, strain rbl2, active compounds read low 1 | S. cerevisiae deletion strains, locus YOR270C, strain vph1, active compounds read low 1.05 | S. cerevisiae deletion strains, locus YOR290C, strain snf2, active compounds read low 0.979 | S. cerevisiae deletion strains, locus YPL051W, strain arl3, active compounds read low 1.01 | S. cerevisiae deletion strains, locus YPL055C, strain LGE1, active compounds read low 1.09 | S. cerevisiae deletion strains, locus YPL078C, strain atp4, active compounds read low 1.03 | S. cerevisiae deletion strains, locus YPL106C, strain sse1, active compounds read low 1.02 | S. cerevisiae deletion strains, locus YPL240C, strain hsp82, active compounds read low 1.01 | S. cerevisiae deletion strains, locus YPL256C, strain CLN2, active compounds read low 0.96 | S. cerevisiae deletion strains, locus YPR119W, strain clb2, active compounds read low 0.984 | S. cerevisiae deletion strains, locus YPR141C, strain kar3, active compounds read low 1 | S. cerevisiae deletion strains, locus YPR163C, strain tif3, active compounds read low 0.966 | S. cerevisiae deletion strains, locus YPR167C, strain met16, active compounds read low 0.999 | S. cerevisiae deletion strains, strain wtn01, active compounds read low 1.01 | S. cerevisiae strains, strain wild type, active compounds read low 1.01
active: S. cerevisiae deletion strains, locus YOR069W, strain VPS5, active compounds read low 1.11 [resistant]
